Values joined by “and” are separate entries in the source; they are usually repeats but may differ in a detail not shown here. Identical values can stand only once. The source holds several records for some structures; these can differ, active in one and inactive in another. Active and inactive are the calls of the source. The calls were made as follows: active = hit-call score of the fitted dose curve at least 0.9, where 1 is the maximum; inactive = score below 0.9.

Read-out in the first assay: TIMP metallopeptidase inhibitor 1 (TIMP1), TIMP1 (gene 7076)
Briefly: BSK_MyoF_TIMP1: BioMAP Diversity Plus: MyoF Assay for TIMP metallopeptidase inhibitor 1 (TIMP1) Biomarker Activity (AID 2284269). As to conditions: primary human lung fibroblasts. Summed up: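 ELISA quantified TIMP-1 levels after 24 h dosing of primary human lung fibroblasts, with DMSO as baseline. Parallel SRB total protein staining (0.1% SRB after TCA fixation, 560 nm) flagged overt cytotoxicity.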
In the case of `NC(=O)C(F)(F)C(F)(F)F`, the result was inactive. Same read-out and setting: with `Cc1ccc2c(c1N)C(=O)c1ccccc1C2=O` the entry was “inactive”. For `CC(C)Nc1ccc(Nc2ccccc2)cc1`, the AC50 (as a rule, the concentration giving half of the maximal activity seen) is 20 µM (active). On to `N#Cc1cc([N+](=O)[O-])ccc1N`, for which the outcome was inactive. As to `OCC(F)(F)OC(F)(F)C(F)(F)OC(F)(F)CO`, the outcome was inactive. Still for that read-out and setting: with `O=C(O)C(F)(F)OC(F)(F)C(F)(F)OC(F)(F)C(=O)O` the entry was “inactive”; with `FC(F)(F)C(F)(C(F)(F)F)C(F)(F)C(F)(F)CC1CO1` (configuration not stated), “inactive”; with `O=C(O)C(F)(F)OC(F)(F)C(F)(F)OC(F)(F)F`, “inactive”. In the case of `C=CC(=O)OCC(F)(F)C(F)F`, the AC50 was 47.6 µM (active) and the outcome was inactive.

In the case of `O=S(=O)(F)C(F)(F)C(F)(F)C(F)(F)C(F)(F)C(F)(F)C(F)(F)C(F)(F)C(F)(F)F`, the result was inactive. Consider `O=c1ssc(Cl)c1Cl`, for which the AC50 was 7.43 µM (active).

Take `O=C(O)C(F)(OC(F)(F)C(F)(F)C(F)(F)F)C(F)(F)F` (configuration not stated): the outcome was inactive. Regarding `N#Cc1c(-c2ccc(Cl)cc2)[nH]c(C(F)(F)F)c1Br`, the AC50 was 20 µM (active). With `CCOP(=S)(S)OCC`, the outcome was inactive.

In the case of `Cc1c([N+](=O)[O-])cc2c(c1[N+](=O)[O-])C(C)(C)CC2(C)C`, the result was inactive. On the same count and under the same terms, the entry for `CCOP(=S)(OCC)SCSc1ccc(Cl)cc1` is “inactive”; for `O=C(O)C(F)(F)C(F)(F)C(=O)O` it is “inactive”; for `O=C(O)C=CC(F)(C(F)(F)F)C(F)(F)F` it is “inactive”. With `ClC(Cl)=C(c1ccc(Cl)cc1)c1ccccc1Cl`, the AC50 was 5.76 µM (active). For `C=CC(=O)OCC(CC)(COC(=O)C=C)COC(=O)C=C`, the AC50 is 9.61 µM (active).

`COC(=O)C(F)(F)C(F)(F)OC(F)(C(F)(F)F)C(F)(F)OC(F)=C(F)F` (configuration not stated): the outcome was inactive. Same read-out and setting: the entry for `O=S1(=O)OCC2C(CO1)C1(Cl)C(Cl)=C(Cl)C2(Cl)C1(Cl)Cl` (configuration not stated) is “inactive”; for `CCOP(=S)(OCC)SCS(=O)(=O)CC` it is “inactive”. The same measure, in the same setting: with `CC(Cl)CN(C)C` (configuration not stated) the entry was “inactive”; with `CCOP(=S)(NC(C)C)Oc1ccccc1C(=O)OC(C)C` (configuration not stated), “inactive”; with `CCOP(=S)(OCC)SCn1nnc2ccccc2c1=O`, “inactive”.

For `O=P(OCC(Br)CBr)(OCC(Br)CBr)OCC(Br)CBr` (configuration not stated), the outcome was inactive.

Turning to `c1ccc2c(c1)sc1ccccc12`, the result was inactive. Regarding `OCC(F)(F)OC(F)(F)C(F)(F)OC(F)(F)C(F)(F)OC(F)(F)F`, the half-maximal activity concentration (AC50) is 22.3 µM (active) and 27.8 µM (active). Consider `Nc1ccc([N+](=O)[O-])cc1Cl`, for which the outcome was inactive. Still for that read-out and setting: with `CCCCC(CC)COC(=O)c1c(Br)c(Br)c(Br)c(Br)c1C(=O)OCC(CC)CCCC` (configuration not stated) the entry was “inactive”. `CC(C)(C)c1ccccc1OP(=O)(Oc1ccccc1)Oc1ccccc1`: the AC50 is 26.8 µM (active). As for `OCC(F)(F)OC(F)(F)C(F)(F)OC(F)(F)C(F)(F)OC(F)(F)CO`, the outcome was inactive. On the same count and under the same terms, with `CCCCOCCOP(=O)(OCCOCCCC)OCCOCCCC` the entry was “inactive”; with `CC(O)C(F)(F)C(F)(F)F` (configuration not stated), “inactive”.

Consider `CCCCC(CC)COP(=O)(Oc1ccccc1)Oc1ccccc1` (configuration not stated), for which the AC50 was 6.48 µM (active). Turning to `COP(=O)(O)OC`, the result was inactive. Still for that read-out and setting: the entry for `COP(N)(=S)OC` is “inactive”.

Read-out in a further assay: Matrix Metallopeptidase 1 (MMP1), MMP1 (gene 4312)
Put plainly: BSK_BF4T_MMP1: BioMAP Diversity Plus: BF4T Assay for Matrix Metallopeptidase 1 (MMP1) Biomarker Activity (AID 2284270). As to conditions: primary human bronchial epithelial cells with fibroblasts. In short, it runs like this: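 MMP-1 quantified by ELISA in primary human bronchial epithelial/dermal fibroblast co-cultures, 24 hours post-dosing, with DMSO as baseline; parallel sulforhodamine B staining (560 nm) tracks overt cytotoxicity.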
With `NC(=O)C(F)(F)C(F)(F)F`, the outcome was inactive. Same read-out and setting: with `OCC(F)(F)OC(F)(F)C(F)(F)OC(F)(F)CO` the entry was “inactive”.

With `O=C(O)C(F)(F)OC(F)(F)C(F)(F)OC(F)(F)C(=O)O`, the result was inactive. Consider `FC(F)(F)C(F)(C(F)(F)F)C(F)(F)C(F)(F)CC1CO1` (configuration not stated), for which the result was inactive. On the same count and under the same terms, with `O=C(O)C(F)(F)OC(F)(F)C(F)(F)OC(F)(F)F` the entry was “inactive”. Same read-out and setting: with `C=CC(=O)OCC(F)(F)C(F)F` the entry was “inactive”; with `O=S(=O)(F)C(F)(F)C(F)(F)C(F)(F)C(F)(F)C(F)(F)C(F)(F)C(F)(F)C(F)(F)F`, “inactive”. Still for that read-out and setting: the entry for `O=C(O)C(F)(OC(F)(F)C(F)(F)C(F)(F)F)C(F)(F)F` (configuration not stated) is “inactive”; for `O=C(O)C(F)(F)C(F)(F)C(=O)O` it is “inactive”; for `O=C(O)C=CC(F)(C(F)(F)F)C(F)(F)F` it is “inactive”. As for `COC(=O)C(F)(F)C(F)(F)OC(F)(C(F)(F)F)C(F)(F)OC(F)=C(F)F` (configuration not stated), the outcome was inactive.

`OCC(F)(F)OC(F)(F)C(F)(F)OC(F)(F)C(F)(F)OC(F)(F)F`: the result was inactive.

As for `OCC(F)(F)OC(F)(F)C(F)(F)OC(F)(F)C(F)(F)OC(F)(F)CO`, the result was inactive. On the same count and under the same terms, with `CC(O)C(F)(F)C(F)(F)F` (configuration not stated) the entry was “inactive”.

Read-out in the next assay: Matrix Metallopeptidase 3 (MMP3), MMP3 (gene 4314)
Briefly: BSK_BF4T_MMP3: BioMAP Diversity Plus: BF4T Assay for Matrix Metallopeptidase 3 (MMP3) Biomarker Activity (AID 2284271). As to conditions: primary human bronchial epithelial cells with fibroblasts. Summed up: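 MMP-3 level read by ELISA after 24 h chemical exposure of bronchial epithelial cell/dermal fibroblast co-cultures, fitted upward relative to DMSO. Parallel cultures stained with 0.1% SRB after TCA fixation gauge overt cytotoxicity.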
Turning to `NC(=O)C(F)(F)C(F)(F)F`, the result was inactive. With `OCC(F)(F)OC(F)(F)C(F)(F)OC(F)(F)CO`, the outcome was inactive. On the same count and under the same terms, the entry for `O=C(O)C(F)(F)OC(F)(F)C(F)(F)OC(F)(F)C(=O)O` is “inactive”; for `FC(F)(F)C(F)(C(F)(F)F)C(F)(F)C(F)(F)CC1CO1` (configuration not stated) it is “inactive”. Still for that read-out and setting: with `O=C(O)C(F)(F)OC(F)(F)C(F)(F)OC(F)(F)F` the entry was “inactive”; with `C=CC(=O)OCC(F)(F)C(F)F`, “inactive”; with `O=S(=O)(F)C(F)(F)C(F)(F)C(F)(F)C(F)(F)C(F)(F)C(F)(F)C(F)(F)C(F)(F)F`, “inactive”.

For the molecule `O=C(O)C(F)(OC(F)(F)C(F)(F)C(F)(F)F)C(F)(F)F` (configuration not stated), the result was inactive. With `O=C(O)C(F)(F)C(F)(F)C(=O)O`, the outcome was inactive. On the same count and under the same terms, with `O=C(O)C=CC(F)(C(F)(F)F)C(F)(F)F` the entry was “inactive”; with `COC(=O)C(F)(F)C(F)(F)OC(F)(C(F)(F)F)C(F)(F)OC(F)=C(F)F` (configuration not stated), “inactive”. Same read-out and setting: with `OCC(F)(F)OC(F)(F)C(F)(F)OC(F)(F)C(F)(F)OC(F)(F)F` the entry was “inactive”; with `OCC(F)(F)OC(F)(F)C(F)(F)OC(F)(F)C(F)(F)OC(F)(F)CO`, “inactive”; with `CC(O)C(F)(F)C(F)(F)F` (configuration not stated), “inactive”.

Source of the values: PubChem BioAssay (EPA / NIEHS).
